Screening results as filed in PubChem BioAssay.
GPR151 activ – activators of human GPR151; Q8TDV0; PathHunter beta-arrestin GPR151 cells, luminescence; activation, % at 11.2 µM; 650,000 compounds, 1% hits; in the data active = activation above about 4.9%;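 also: 0% = median of compound wells and 100% = cells with positive control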
Target sequence (Q8TDV0 whole entry, looked up): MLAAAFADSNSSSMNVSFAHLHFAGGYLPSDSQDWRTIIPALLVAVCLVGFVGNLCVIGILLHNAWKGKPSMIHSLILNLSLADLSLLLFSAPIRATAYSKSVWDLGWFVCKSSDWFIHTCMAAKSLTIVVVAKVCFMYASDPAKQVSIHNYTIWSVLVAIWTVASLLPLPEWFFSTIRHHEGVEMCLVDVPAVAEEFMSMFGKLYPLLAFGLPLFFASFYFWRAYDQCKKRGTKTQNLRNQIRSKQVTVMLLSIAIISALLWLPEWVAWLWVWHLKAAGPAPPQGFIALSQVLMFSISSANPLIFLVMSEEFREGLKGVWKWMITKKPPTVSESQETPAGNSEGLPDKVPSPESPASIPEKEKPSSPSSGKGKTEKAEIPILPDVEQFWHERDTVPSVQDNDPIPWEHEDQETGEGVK
FBW7 act – activators of human E3 ligase FBW7. Q969H0. AlphaScreen FBW7–phospho-cyclin E peptide binding, activator screen. normalized activity (activation), % at 26.1 µM. 650,000 compounds, 0.13% hits; in the data active = normalized activity above about 1.9%;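 also: purified mutant Fbw7 with reduced substrate affinity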
MITF inh – blocks human microphthalmia-associated transcription factor | 650,000 compounds, 0.91% hits | AID 1259374 | O75030 | inhibition, % at 2.6 µM | AlphaScreen MITF homodimerization, bead proximity signal; in the data active = inhibition above about 50%;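 also: 0% = vehicle wells with protein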
TEAD-YAP block – TEAD-YAP interaction inhibition | HEK-TIYL cells, TEAD-Gal4/YAP UAS-luciferase luminescence | inhibition, % at 9.12 µM | 640,000 compounds, 1.4% hits; in the data active = inhibition above about 32%;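 also: 0% = median of test compound wells and 100% = reference inhibitor wells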
GPR151 confirm – confirmation of human GPR151 activators; shares compounds with GPR151 activ; GPR151 PathHunter beta-arrestin cells, luminescence, 90 min; % of EA-reagent control over plate median; activation, % at 11.2 µM; 6,700 tested, under 10 active;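 active = mean percent activation across replicates above the confirmation screen cutoff of 4.91%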
GPR119 ag – counter-screen for GPR151 activators: effect on human GPR119; shares compounds with GPR151 activ; GPR119 PathHunter beta-arrestin cells, luminescence, 90 min; 0 = compound-well median, 100 = enzyme-acceptor control; activation, % at 11.2 µM; 6,700 compounds, 0.3% hits;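 active = mean percent activation in the counterscreen above 29.09%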;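 also: counterscreen on off-target GPR119 to flag nonselective hits from the GPR151 activator screen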
Starred values were filed as active, the others as inactive. Rows were chosen to be rich in hits. Some 3.4% of all compounds tested hit in one or more screens of this group.

What do the screens show for `O=C(CSC(=S)N1CCCCC1)c1ccc([N+](=O)[O-])cc1`?
GPR151 activ: 6.1*; FBW7 act: 0.2; MITF inh: 20.0; TEAD-YAP block: -31.6; GPR151 confirm: -0.1; GPR119 ag: -4.8

What do the screens show for `Brc1ccc2ncnc(Nc3cccc4ccccc34)c2c1`?
GPR151 activ: 11.3*; FBW7 act: 0.0; MITF inh: 9.0; TEAD-YAP block: 3.8; GPR151 confirm: 0.6; GPR119 ag: -11.6

What do the screens show for `CC1CCCC(NC(=O)c2ccc3c(=O)n(-c4ccc(F)c(Cl)c4)c(=S)[nH]c3c2)C1C` (stereo unspecified)?
GPR151 activ: 2.0; FBW7 act: 0.1; MITF inh: 19.0; TEAD-YAP block: 6.7

Results for Cc1c(C(=O)Nc2ccc3oc(-c4cccnc4)nc3c2)cccc1[N+](=O)[O-] ?
GPR151 activ: 11.2*; FBW7 act: 0.0; MITF inh: 13.7; TEAD-YAP block: -3.2; GPR151 confirm: -0.8; GPR119 ag: 0.4

Results for CCC(=O)Oc1ccc2c(C)cc(=O)oc2c1 ?
GPR151 activ: -0.4; FBW7 act: 0.0; MITF inh: 3.0; TEAD-YAP block: 1.2

What do the screens show for `CC(C)CNC(=O)Cc1cccc2ccccc12`?
GPR151 activ: -0.4; FBW7 act: 0.3; MITF inh: 14.0; TEAD-YAP block: -3.0

How did CC(=O)c1cccc(NC(=O)c2ccc(N3CC4CC(C3)c3cccc(=O)n3C4)c(NC(=O)c3ccc(Br)o3)c2)c1 (stereo unspecified) do in these assays?
GPR151 activ: -0.2; FBW7 act: -0.1; MITF inh: -1.7; TEAD-YAP block: -2.8

Results for Cc1cc(=O)[nH]c(N/N=C/C=C2\N(C)c3ccccc3C2(C)C)n1 ?
GPR151 activ: 5.0*; FBW7 act: -0.8; MITF inh: 23.8; TEAD-YAP block: 5.7; GPR151 confirm: 0.1; GPR119 ag: -2.8

Results for CC(=O)Nc1ccc2oc(-c3ccncc3)nc2c1 ?
GPR151 activ: 5.1*; FBW7 act: 0.0; MITF inh: 0.7; TEAD-YAP block: -22.5; GPR151 confirm: 0.1; GPR119 ag: -0.6

Results for CCCN(Cc1cccs1)C(=O)NCc1ccccc1 ?
GPR151 activ: 8.1*; FBW7 act: 0.2; MITF inh: 5.5; TEAD-YAP block: -4.9; GPR151 confirm: 0.0; GPR119 ag: -11.8

Results for COc1ccc(NC(=O)C2(NS(=O)(=O)c3cccc4cccnc34)CCCCC2)cc1 ?
GPR151 activ: 3.0; FBW7 act: 0.0; MITF inh: 9.3; TEAD-YAP block: 9.1

How did Cc1cc(C)c(NC(=O)CSc2nc(C)cc(=O)[nH]2)c([N+](=O)[O-])c1 do in these assays?
GPR151 activ: 8.2*; FBW7 act: -0.2; MITF inh: -0.8; TEAD-YAP block: -10.7; GPR151 confirm: -1.0; GPR119 ag: -10.7

Results for O=C1c2nccnc2C(=O)N1c1ccccc1F ?
GPR151 activ: -0.3; FBW7 act: 0.0; MITF inh: -11.0; TEAD-YAP block: 4.7

What do the screens show for `CCc1ccc(C2CC(c3ccc(OC)c(OC)c3OC)n3nnnc3N2)cc1` (stereo unspecified)?
GPR151 activ: 1.5; FBW7 act: 0.0; MITF inh: -9.2; TEAD-YAP block: 4.2

How did Cc1sc2nc(SCC(=O)c3c[nH]c4ccccc34)[nH]c(=O)c2c1C do in these assays?
GPR151 activ: -0.4; FBW7 act: 0.5; MITF inh: 18.7; TEAD-YAP block: 6.7

What do the screens show for `CCOc1ccc(C2C(C(=O)OC)=C(C)NC3=C2C(=O)CC(c2ccc(OC)c(OC)c2)C3)cc1` (stereo unspecified)?
GPR151 activ: 0.5; FBW7 act: -0.1; MITF inh: -0.2; TEAD-YAP block: -11.1

Results for O=C(CCc1nnc(Cc2ccc3c(c2)OCO3)o1)NCCCC1CCCC1 ?
GPR151 activ: 6.9*; FBW7 act: 0.0; MITF inh: 0.2; TEAD-YAP block: -2.0; GPR151 confirm: -0.7; GPR119 ag: -1.4

How did CCc1nnc2n1N(C(C)=O)C(c1ccc(Cl)c(Cl)c1)=C(C(C)=O)S2 do in these assays?
GPR151 activ: 7.1*; FBW7 act: -0.2; MITF inh: 11.1; TEAD-YAP block: 16.5; GPR151 confirm: 1.3; GPR119 ag: 2.4

What do the screens show for `COC(=O)C1=C(C(=O)OC)SC2(S1)C(C(=O)OC)=C(C(=O)OC)SC1=C2c2cc(C)c(C)cc2NC1(C)C`?
GPR151 activ: 5.8*; FBW7 act: -1.7; MITF inh: 19.0; TEAD-YAP block: 4.4; GPR151 confirm: 0.7; GPR119 ag: 11.7

What do the screens show for `CC(=O)Nc1ccc(NS(=O)(=O)c2ccc([N+](=O)[O-])cc2)cc1`?
GPR151 activ: 17.5*; FBW7 act: 0.7; MITF inh: 13.2; TEAD-YAP block: 8.2; GPR151 confirm: 0.7; GPR119 ag: 0.7

How did Cc1c(C(=O)Nc2cccc(NC(=O)c3cccs3)c2)cccc1[N+](=O)[O-] do in these assays?
GPR151 activ: 5.5*; FBW7 act: -0.2; MITF inh: -26.6; TEAD-YAP block: -2.8; GPR151 confirm: -1.4; GPR119 ag: -7.8

Results for CCOc1ccc(Nc2nc(-c3ccccn3)cs2)cc1 ?
GPR151 activ: -3.9; FBW7 act: -1.8; MITF inh: 9.5; TEAD-YAP block: 15.7

Results for O=C(O)c1cccc(-n2nnnc2-c2ccccc2)c1 ?
GPR151 activ: 5.8*; FBW7 act: 0.2; MITF inh: -5.0; TEAD-YAP block: -6.7; GPR151 confirm: -0.9; GPR119 ag: -18.3

How did COC(=O)c1ccccc1S(=O)(=O)C1CCN(C(=O)Nc2ccc(F)cc2F)CC1 do in these assays?
GPR151 activ: 5.0*; FBW7 act: 0.0; MITF inh: 7.4; TEAD-YAP block: -4.3; GPR151 confirm: -1.6; GPR119 ag: -13.4

Results for CCC(C)NC(=O)C1CCCN(S(=O)(=O)N2CCOCC2)C1 (stereo unspecified) ?
GPR151 activ: 8.8*; FBW7 act: -0.2; MITF inh: 6.4; TEAD-YAP block: -1.1; GPR151 confirm: -0.2; GPR119 ag: -0.1

How did O=C(NCCCN1CCCC1=O)c1cccc(-c2ccc(C(=O)NC3CC3)cc2)c1 do in these assays?
GPR151 activ: 6.1*; FBW7 act: 0.0; MITF inh: 14.1; TEAD-YAP block: -8.0; GPR151 confirm: 1.2; GPR119 ag: -1.1

Results for COc1ccc([N+](=O)[O-])cc1N=Cc1ccc(C#N)cc1 ?
GPR151 activ: 5.1*; FBW7 act: 0.5; MITF inh: -6.1; TEAD-YAP block: 1.1; GPR151 confirm: -0.2; GPR119 ag: 6.1

Results for CCOC(=O)CCn1c(=O)c2c(nc3n(C)c(C)cn23)n(C)c1=O ?
GPR151 activ: 0.7; FBW7 act: -0.2; MITF inh: 4.0; TEAD-YAP block: 3.8

What do the screens show for `COc1ccc(C(=O)NCCc2ccc(Cl)cc2)cc1[N+](=O)[O-]`?
GPR151 activ: -0.3; FBW7 act: 0.7; MITF inh: -8.9; TEAD-YAP block: 9.3

What do the screens show for `COc1ccc(OCC(=O)Nc2nc3ccccc3[nH]2)cc1`?
GPR151 activ: 2.7; FBW7 act: -0.2; MITF inh: -11.4; TEAD-YAP block: -22.8
